Test [1] is described as follows: NCI Yeast Anticancer Drug Screen. Data for the rad50 strain (AID 155).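 Also: 0% = growth of vehicle-only cultures of the same strain.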 The note with it: S. cerevisiae rad50 strain growth inhibition; at 50.0 µM; hits give high values. The essentials: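 DNA repair mutant yeast, compound exposure, growth read-out; inhibition is taken relative to vehicle.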
Test [2] is described as follows: NCI Yeast Anticancer Drug Screen. Data for the mec2-1 strain (AID 157). Conditions: S. cerevisiae mec2-1 strain, at 50.0 µM, hits give high values. In short, it runs like this:
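Using mec2-1 yeast: add compound, measure growth, express inhibition versus vehicle-treated cultures.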

A short description of test [3]: NCI Yeast Anticancer Drug Screen. Data for the sgs1 mgt1 strain (AID 161).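 Also: 0% = growth of cultures given vehicle only.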 Conditions: S. cerevisiae sgs1 mgt1 strain, at 50.0 µM, hits give high values. In short, it runs like this:
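This yeast growth screen uses a strain with defined DNA-repair lesions; compound-treated growth is compared with vehicle-treated growth.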

Test [4] in a line: NCI Yeast Anticancer Drug Screen. Data for the cln2 rad14 strain (AID 165).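 Also: 0% = growth equal to vehicle treated cultures.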 Conditions: S. cerevisiae cln2 rad14 strain, at 50.0 µM, hits give high values. In short, it runs like this: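 Yeast strain cln2 rad14, bearing defects in cell cycle control and DNA repair, serves as the test system; values reflect growth inhibition compared with vehicle.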
Test [5] can be described thus: NCI Yeast Anticancer Drug Screen. Data for the bub3 strain (AID 167). The note with it: S. cerevisiae bub3 mutant strain, at 50.0 µM, hits give high values. In short, it runs like this: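 In this screen, a yeast mutant lacking normal mitotic checkpoint function is challenged with compound. Relative growth versus vehicle gives the inhibition value.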
A short description of test [6]: NCI Yeast Anticancer Drug Screen. Data for the mlh1 rad18 strain (AID 175). Conditions: S. cerevisiae mlh1 rad18 strain growth inhibition; at 50.0 µM; hits give high values. The essentials: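 Steps: expose repair-defective yeast to compound; measure growth; express inhibition against vehicle-treated controls.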

These results are taken from PubChem BioAssay (NCI).

About 79,000 compounds went through this panel and 15% of them were active in at least one assay; those are over-represented in the sample as a whole. A number with no mark means an inactive call. The source made the active and inactive calls. Rule as the data show it: active = growth inhibition above about 70%; inactive = the rest.

In the case of `CCO[C@H]1OC(=O)[C@@H]2C(c3ccc([N+](=O)[O-])cc3)=NO[C@H]12`, the growth inhibition in test [1] was -12%; in test [2], -32.5%; in test [3] it was -12.9%; in test [4], 2.7%; in test [5], 4.85%; in test [6], -29.8%.
In the case of `NC1=CN(Cc2ccccc2)C2=N/C(=C\c3ccccc3)C(=O)N12`, the growth inhibition is -13.3% in test [1]; -5.8% in test [2]; 8.5% in test [3]; -16% in test [4]; 14.2% in test [5]; -33.7% in test [6].
Consider `CC1SCCNC1=O` (stereo unspecified), for which the growth inhibition was -2.1% in test [1]; -1.5% in test [2]; -0.1% in test [3]; 7.3% in test [4]; 4% in test [5]; -16.9% in test [6].
Consider `O=C(NNc1ccccc1OCc1ccccc1)C(F)(F)F`, for which the growth inhibition in test [1] is -0.25%; in test [2], -20.3%; in test [3], 0.35%; in test [4] it was 39.8%; in test [5], 27%; in test [6] it was 11.2%.
`C#CCN1CCCC1`: the growth inhibition in test [1] was -9.4%; in test [2] it was -4.35%; in test [3] it was -11%; in test [4], 22.1%; in test [5], 27.7%; in test [6], 10.2%.
As for `CCOC(=O)C(Nc1cccc2ccccc12)C(=O)OCC`, the growth inhibition in test [1] was 0.5%; in test [2], 19.1%; in test [3] it was 9.3%; in test [4], -5.2%; in test [5], 46.2%; in test [6], 25.7%.
As for `C/C(=N/O)c1ccc(C(F)(F)F)cc1`, the growth inhibition is -5.25% in test [1]; -15.6% in test [2]; -18.8% in test [3]; -17.9% in test [4]; -48.5% in test [5]; -2.15% in test [6].
As to `CS/C(=N/N=C(\C)c1ccccn1)[Se][Se]/C(=N/N=C(\C)c1ccccn1)SC`, the growth inhibition in test [1] is 15.7%; in test [2], -1%; in test [3] it was 15.6%; in test [4], 29.2%; in test [5] it was -2.5%; in test [6], 30.9%.
With `O=[N+]([O-])c1ccc(OP(=O)(O)O)cc1`, the growth inhibition in test [1] is -5.9%; in test [2], 13.3%; in test [3], -9.85%; in test [4] it was 20.2%; in test [5] it was 8.95%; in test [6] it was -10.2%.
`CCOC(=O)CSc1[nH]c(NC(=S)Nc2ccccc2)c(C(N)=O)c1C(N)=O`: the growth inhibition in test [1] is -14.2%; in test [2], -8.2%; in test [3], 23.7%; in test [4] it was -1.2%; in test [5], 7.5%; in test [6], -4.45%.
With `Cc1ccccc1NCC#N`, the growth inhibition in test [1] is -23.9%; in test [2], -26%; in test [3] it was -19.2%; in test [4], -15.2%; in test [5], 10%; in test [6], -11.6%.
For the compound `CC[CH2][Sn]([CH2]CC)([O]C(=O)c1cccnc1SC)[O][Sn]([CH2]CC)([CH2]CC)[O]C(=O)c1cccnc1SC`, the growth inhibition in test [1] was 88.5% (active); in test [2], 90% (active); in test [3], 90.8% (active); in test [4], 88.9% (active); in test [5], 89.1% (active); in test [6], 82.1% (active).
As to `C=CCn1c(=S)sc2c(C(=O)OCC)c3c(C)cc(C)cn3c2c1=O`, the growth inhibition in test [1] is -18.1%; in test [2], -56.5%; in test [3], -60%; in test [4], -5%; in test [5], -34.7%; in test [6] it was -37.9%.
Turning to `S=c1[nH][nH]c(=S)c2[nH]cnc12`, the growth inhibition was 1.6% in test [1]; -3.1% in test [2]; -5.55% in test [3]; -18.4% in test [4]; 2.2% in test [5]; -0.4% in test [6].
With `CCOC(CS(=O)(=O)CC(N)=O)OCC`, the growth inhibition in test [1] was 6.3%; in test [2], 0.45%; in test [3] it was -3.75%; in test [4], -29.4%; in test [5], -11.8%; in test [6] it was 5.8%.
As to `C[C@]12CC[C@@H]3c4cc(C=O)c(OCc5ccccc5)cc4CC[C@H]3[C@@H]1CCC2OCc1ccccc1` (stereo partly specified), the growth inhibition in test [1] is 12.4%; in test [2], -8.15%; in test [3], 0.45%; in test [4], 2.9%; in test [5] it was -2.65%; in test [6], -0.95%.
In the case of `CC(=O)c1ccc2c(c1)-c1ccc(C(C)=O)cc1-2`, the growth inhibition in test [1] is -11.9%; in test [2], -0.7%; in test [3], -14.4%; in test [4], -11%; in test [5], -10.8%; in test [6], -7.6%.
As to `c1ccc([Si]2(c3ccccc3)[Si](c3ccccc3)(c3ccccc3)[Si](c3ccccc3)(c3ccccc3)[Si]2(c2ccccc2)c2ccccc2)cc1`, the growth inhibition in test [1] is 6%; in test [2] it was -1.4%; in test [3] it was -35%; in test [4] it was -1.45%; in test [5] it was -0.45%; in test [6], 3.75%.
Regarding `CCCCCCCCCCCCC(Br)C(=O)OCC` (stereo unspecified), the growth inhibition in test [1] is 7.55%; in test [2] it was -7.6%; in test [3], 16.1%; in test [4] it was -5.2%; in test [5], -6.6%; in test [6], 3.95%.
Regarding `CCCCCCCCCCCCCC(=O)OC`, the growth inhibition in test [1] is 27.6%; in test [2], 15.3%; in test [3] it was 16.5%; in test [4] it was -9.3%; in test [5], -1.4%; in test [6] it was 31.4%.
As for `CC1=C2CC[C@@]3(C)C(=CCC3O)C2(C)CCC1=O` (stereo partly specified), the growth inhibition in test [1] was -1.3%; in test [2], 11.9%; in test [3], -7.5%; in test [4], -34%; in test [5], -8.9%; in test [6], -7.6%.
